Compound activity: PubChem, NMMLSC
The list is not random: actives were taken first. Their share in the collection is about 0.91%.
S aureus QS inh = S. aureus quorum sensing inhibitors, primary screen, RNAIII-GFP reporter, flow cytometry. S. aureus RN6390 RNAIII-GFP reporter, AIP-induced, flow cytometry 3 h. inhibition, % at 2 µM. hit rate 0.3% among 24,000. AID 527, 2006;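 active means share of bacteria positive for the green fluorescent reporter and its mean brightness both inhibited by 50% or more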;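 further: 0% = AIP-stimulated control and 100% = unstimulated bacteria without AIP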
Prostate diff = activators of LNCaP prostate cell differentiation, primary screen, flow cytometry side scatter; side scatter shift, % at 10 µM; 4 d; hit rate 0.56% among 24,000;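 active means side scatter shift above 30%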;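 further: androgen-responsive LNCaP prostate cancer cells in charcoal-stripped serum medium; percent of cells past a gate set so DMSO wells show 10% shift; higher shift means more granular cells and more differentiation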
An asterisk follows results filed as active; · = not tested or not shown.

SMILES	S aureus QS inh	Prostate diff
O=C(CN1C(=O)CC(c2ccco2)Sc2ccccc21)Nc1ccc2c(c1)OCCO2 (stereo not given)	83*	16
O=C(CC1Oc2ccccc2NC1=O)NCCCN1CCN(C2CCCCC2)CC1 (stereo not given)	0	5
O=C(CN1C(=O)CCSc2ccccc21)Nc1ccc2c(c1)OCCO2	-3	6
CC(=O)Nc1sc2c(c1C#N)CCCCC2	-2	9
Cc1ccc2c(c1)NC(=O)C(CC(=O)NCCCN1CCCCC1)O2 (stereo not given)	0	11
CCN(CCNC(=O)C1CCCN(Cc2nc(-c3ccc(OC)cc3)oc2C)C1)c1ccccc1 (stereo not given)	21	10
Cc1cccc(C(=O)N2CCC(n3nnc4cc(F)ccc43)CC2)c1	0	8
COc1ccc2c(c1)CCc1c(C(=O)Nc3ccn(Cc4ccc(C)cc4)n3)noc1-2	0	26
COC(=O)c1ccc(CSc2nc3c(cnn3-c3ccc(F)cc3)c(=O)[nH]2)o1	7	6
O=C(NCC1CCCO1)C1CCC(=O)N1Cc1ccccc1Cl (stereo not given)	2	7
COC(=O)C1=C(C)N=c2s/c(=C/c3cccs3)c(=O)n2C1c1cccs1 (stereo not given)	4	31*
CCOc1cccc2cc(-c3cn4cc(C)ccc4n3)c(=O)oc12	0	57*
CCCCCCNC(=O)CC(NS(=O)(=O)c1ccc(NC(C)=O)cc1)C(C)C (stereo not given)	7	3
CCN(CC)CCn1c(=N)n(CCO)c2ccccc21	0	2
COc1ccc(N2CCN(C(=O)CCNS(=O)(=O)c3ccc(Br)s3)CC2)cc1	2	12
COc1ccc(N(CC(=O)Nc2cccc(OC)c2)S(=O)(=O)c2c(C)nn(C)c2C)cc1	0	16
CN1CCN(c2cc3c(c4c2[nH]c2ccccc24)C(=O)CC(C)(C)C3)CC1	0	63*
Cc1cccc(NC(=O)c2cc(S(=O)(=O)NCc3ccco3)ccc2F)c1C	3	10
CC(=O)Nc1ccccc1OCc1nnc(-c2cccs2)o1	1	5
Cc1cc(C(=O)Nc2sc3c(c2C#N)CCCC3)no1	0	3
CCOc1ccc(-c2cc(C(=O)NCCCN3CCN(CC)CC3)c3ccccc3n2)cc1	-1	37*
COc1cc(NC(=O)c2cc(C)on2)cc(OC)c1OC	-2	5
COC(=O)c1ccc(CSc2nc3c(cnn3-c3ccc(Cl)cc3)c(=O)[nH]2)o1	71*	2
COc1ccc(-c2nc(C#N)c(NCCCN3CCOCC3)o2)cc1	3	5
CCOC(=O)c1cnn(-c2cc(C)c3cc(C)cc(C)c3n2)c1N	-4	32*
SMILES	S aureus QS inh	Prostate diff
CCCCNC(=O)c1cc2c(-c3ccc(Cl)cc3)nn(C)c2s1	-7	4
COCCNC(=O)CSc1nc2cc(OC)c(OC)cc2c(=O)n1Cc1ccco1	-1	2
CC1CN(c2nc3ccccc3nc2C(C#N)C(=O)OC2CCCCC2)CC(C)O1 (stereo not given)	61*	3
CCN(CC)c1ncnc2sc(C(=O)N3CCN(c4ccccc4)CC3)c(C)c12	-3	17
CCOc1ccc(N(CC(=O)N2CC=C(c3ccccc3)CC2)S(=O)(=O)c2c(C)noc2C)cc1	53*	1
Cc1ccc(CN2C(=O)CCC2C(=O)NCCN2CCN(c3cccc(Cl)c3)CC2)cc1 (stereo not given)	3	3
COC(=O)C1C(=O)C2=C(CC1C)NC(C)=C(C(=O)OC1CCCCC1)C2c1ccc(N(C)C)cc1 (stereo not given)	54*	0
COc1ccccc1N1CCN(c2nc3ccccc3nc2C(C#N)C(=O)OC(C)C)CC1 (stereo not given)	-8	30*
CCOC(=O)C1CCCN(c2nc3ccccc3nc2C(C#N)C(=O)NCc2ccccc2)C1 (stereo not given)	0	16
CSc1nnc2n(CCc3ccccc3)c(=O)c3c4c(sc3n12)CCCC4	-5	15
CC(C)Cc1cc(C(=O)Nc2sc3c(c2C#N)CCCC3)no1	55*	12
CCN1CCCC1CNC(=O)c1cc2c(-c3ccc(Cl)cc3)nn(C)c2s1 (stereo not given)	3	64*
COc1ccc(-c2cc(C(F)(F)F)nc(N3CCCCCC3)n2)cc1	-1	10
O=C(NCCc1ccc(Cl)cc1)C1CCC(=O)N1C1CCCC1 (stereo not given)	-1	11
c1ccc(-c2cn3c4c(sc3n2)CCCC4)cc1	1	12
Cc1oc(-c2ccc(Cl)cc2)nc1CN1CCC(C(=O)NCCCN2CCOCC2)CC1	8	63*
COc1ccc(S(=O)(=O)Cc2ccc(C(=O)NCc3ccc(F)cc3)o2)cc1	-6	2
O=C(c1cc2ccccc2o1)N1CCN=C1SCc1cccnc1	3	6
Cc1ccc(S(=O)(=O)c2c(C)nn(C(C)(C)C)c2OC(=O)C2CCCC2)cc1	-12	1
Cc1ccc2c(c1)NC(=O)C(CC(=O)NCCCN1CCN(c3cc(Cl)ccc3C)CC1)O2 (stereo not given)	0	44*
COc1ccc(C2(C(=O)N3CCCC3)CCOCC2)cc1OC	0	0
CCOC(=O)c1sc2ncnc(N3CCN(c4ccc(OC)cc4)CC3)c2c1C	8	35*
CN1CCCN(C(=O)c2cc(=O)[nH]c3ccccc23)c2nc3ccccc3nc21	0	4
Cn1cc(C2NC(=O)c3c(sc4c3CCCC4)N2)c2ccccc21 (stereo not given)	0	7
CCc1ccc(NC(=O)NCCN2CCc3ccccc3C2)cc1	-3	34*
SMILES	S aureus QS inh	Prostate diff
Cc1oc(-c2cccc(Cl)c2)nc1CN1CCCC(C(=O)NCCCN2CCOCC2)C1 (stereo not given)	-8	26
O=c1cc(N2CCc3ccccc3C2)[nH]c(=O)n1C1CCCCC1	4	62*
Cc1ccccc1-c1nc(CN2CCC(C(=O)NC3CCN(Cc4ccccc4)CC3)CC2)c(C)o1	-1	48*
Cc1ccc(OCCNC(=O)c2ccccc2N)cc1	-4	11
COCCNC(=O)CC(NS(=O)(=O)c1ccc(NC(C)=O)cc1)C(C)C (stereo not given)	0	31*
O=c1oc(-c2ccco2)nc2ccccc12	-1	30*
CC(C)NC(=O)c1cnc(N2CCN(c3ccccn3)CC2)c2ccccc12	-2	23
O=C(Cn1c(=O)sc2ccccc21)NCCOc1ccccc1F	-1	4
COc1ccc(-c2cc(C(F)(F)F)nc(N3CCN(C)CC3)n2)cc1	3	43*
O=C(CCn1cccc1)NCc1ccc(Cl)cc1	6	8
Nc1nc2n(n1)C(c1c(F)cccc1Cl)CC(c1ccc(F)cc1)N2 (stereo not given)	-3	2
CCOc1cccc(C2c3c(oc4cc(C)c(C)cc4c3=O)C(=O)N2CCCN(C)C)c1 (stereo not given)	14	5
CCN(CCNC(=O)C1CCN(Cc2nc(-c3cccc(Cl)c3)oc2C)CC1)c1ccccc1	4	24
CCC(=O)Nc1cccc(-c2nc3ccccc3c(=O)o2)c1	-1	7
COC(=O)c1ccccc1NC(=O)CN1CCC(n2nnc3cc(F)ccc32)CC1	0	30*
COc1ccc(-c2oc3ncn(CCN4CCOCC4)c(=N)c3c2-c2ccc(OC)cc2)cc1	53*	34*
